Laboratory results: PubChem BioAssay AID1893 (NMMLSC, 2009)
Among all 5,900 compounds or so, about 120 (2%) were called active. Cut-off read from the data, not from the text of the source: active = percent response mostly above about 71% (no sharp cut-off); inactive = mostly below about 38%. The list is a sample of the results.

Tested on: MEKK2 (MAP3K2) mutant PB1 domain binding MEK5, human
Experiment: mutant MEKK2 PB1-MEK5 binding signal retest – biochemical, single concentration, multiplex bead flow cytometry, confirmation (AID 1893);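 note: higher means compound restores mutant binding toward wildtype level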
Details: Alexa488-MEK5 binding to MEKK2 mutant, at 10 µM, hits give high values

Percent response, inactive:
CCOc1ccc(S(=O)(=O)NCCCn2ccnc2)cc1NC(C)=O -6%
COc1ccc(S(=O)(=O)N2CN(CCc3ccc(OC)c(OC)c3)c3nc4ccccc4nc32)cc1 -4%
CCN(CC)CCC(c1ccc2c(c1)OCO2)c1c(OC)cc(OC)c2c(-c3ccccc3)cc(=O)oc12 (stereo not given) 28%
CC1(C)Cc2cccc(OCC(=O)N3CCN(c4ccc([N+](=O)[O-])cc4)CC3)c2O1 1%
CCN(CC)C(=O)CC(c1ccc2c(c1)OCO2)c1c(OC)cc(OC)c2c(-c3ccccc3)cc(=O)oc12 (stereo not given) -4%
Cc1ccccc1C(=O)NNC(=O)CN1C(=O)c2ccccc2C1=O -10%
COc1cccc(/C(C)=N/Nc2ncc(Cl)cc2Cl)c1 -3%
O=c1c(/C=N/O)coc2ccc(Cl)cc12 -2%
Cc1ccc(C(=O)N/C(=C/c2ccco2)C(=O)NCCc2c[nH]c3ccccc23)cc1C -4%
Cc1cccc(CN2CCC(CNC(=O)Nc3ccc(F)c(Cl)c3)CC2)c1 8%
Cc1cccc(CSc2nnc(C)c(=O)n2N)c1 -2%
Cc1ccc2c(C)c(C(=O)N3CCN(c4ccncc4)CC3)oc2c1C 31%
CC(C)(C)NC(=O)c1cccc(NC(=O)Cc2ccc(Br)cc2)c1 1%
CC(=O)Nc1ccc(N2CCOCC2)c(C(=O)Nc2cccc(C)c2)c1 3%
Cc1noc(C)c1S(=O)(=O)N(C)Cc1ccccc1 5%
CCOC(=O)c1sc2nc(C)nc(SCC(N)=O)c2c1C 5%
CCOC(=O)c1cc2c(nc1NC(=S)Nc1ccccc1)CC(C)(CC)OC2 (stereo not given) -4%
CC1CCN(C2=NC(=O)/C(=C/c3cn[nH]c3-c3ccccc3)S2)CC1 -9%
Cc1ccc(S(=O)(=O)/N=S(\C)C(C)C)cc1 (stereo not given) -3%
Cc1ccc(NC(=S)N(CCCN2CCCC2)Cc2cccn2Cc2ccc(Cl)cc2)cc1 13%
COC(=O)c1cc(NC(=O)c2cc(C(C)(C)C)nn2Cc2cccc(C)c2)ccc1N1CCOCC1 -5%
CSCC[C@H](NC(=O)CCCn1nnc2ccccc2c1=O)C(=O)O 1%
CCOc1nnc(C)c2c(C)n(-c3cccc(Cl)c3)nc12 -10%
COc1ccc(C(=O)C[n+]2ccc(C)cc2)cc1 6%
O=C(NCc1ccccc1Cl)NC(=O)c1csc([N+](=O)[O-])c1 1%
